# Source: PubChem (National Center for Advancing Translational Sciences (NCATS))
# The list is not random: actives were taken first. Their share in the collection is about 8%.
# LASV entry inh = qHTS for Inhibitors of binding or entry into cells for Lassa Virus | AID 540256, 2011 | 1.2% of 300,000 active | Potency, µM (highest dose often 37.9 µM), inactives show top-dose activity change, negative = inhibition, most hits filed as inhibitors | Lassa virus pseudotype entry inhibition, cell reporter; calls by dose curve; tested in HEK293 cells; further: potency means the concentration at half of the fitted maximal effect; on the % scale 0 is the no-effect control and ±100 the full control effect; nearly all actives have a fitted effect of over 50% in size
# HCV inhibitor = qHTS Assay for Inhibitors of Hepatitis C Virus (HCV) | Huh7.5.1 HCVcc-Cre infection, luciferase reporter, 44 h | Potency, µM (top dose mostly 41.8 µM), without a hit: top-dose activity change, negative = inhibition, usual class: inhibitors | 3.4% of 340,000 active; active means well fitted inhibition curve with a large enough effect; inconclusive means small, poorly fitted or top-dose-only effect, or another doubt; inactive means no such curve, though single readings can be large or run the other way; further: potency means the concentration at half of the fitted maximal effect; on the % scale 0 is the no-effect control and ±100 the full control effect
#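 Antiviral activity was scored by luciferase reporter output from cells infected with HCVcc-Cre (~0.5 moi) in presence of compound, 44 h infection period, cells seeded 1,000/well 4 h prior.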
# MARV entry inh = qHTS for inhibitors of binding or entry into cells for Marburg Virus. Marburg virus pseudotyped entry inhibition, cell reporter. Potency, µM (top dose mostly 37.8 µM), for inactives: at the highest dose activity change, negative = inhibition, hits mostly inhibitors. 1.8% of 300,000 active. AID 540276, 2011; calls by dose curve; tested in HEK293 cells; further: potency means the concentration at half of the fitted maximal effect; on the % scale 0 is the no-effect control and ±100 the full control effect
# SARS PLpro yeast = qHTS of Yeast-based Assay for SARS-CoV PLP. S. cerevisiae expressing SARS-CoV PLpro, growth rescue. Potency, µM (doses to about 32.9 µM), for the others: top-dose activity, positive = growth rescue, usual class: activators. 0.19% of 330,000 active. AID 485353, 2010; calls by dose curve; further: potency means the concentration at half of the fitted maximal effect; 0% is about no effect; nearly all actives have a fitted effect of over 55% in size
# FMDV antiviral = High Throughput Screening for Foot and Mouth Disease Virus Antivirals. FMDV antiviral cell-based qHTS. Potency, µM (titrated, usually from 57.9 µM), for inactives: top-dose activity change, negative = inhibition, hits mostly inhibitors. 1.2% of 410,000 active. AID 1159524, 2015; calls by dose curve; tested in HEK293T cells; further: read-out not given here; potency means the concentration at half of the fitted maximal effect; on the % scale 0 is the no-effect control and ±100 the full control effect; nearly all actives have a fitted effect of over 45% in size
# HCMV antiviral = qHTS Assay for inhibitors of the human cytomegalovirus (HCMV); HFF cells, HCMV-luciferase reporter, 72 h; active compounds read low; activity change, negative = inhibition, % at 57.5 µM; 4.5% of 410,000 active; AID 1259415, 2018; in the data active means activity change below about -60%; inconclusive means no clear call, values can overlap the other calls; inactive means above about -39%; further: on the % scale 0 is the no-effect control and ±100 the full control effect
#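 Inhibition of viral replication was scored as loss of reporter luminescence in HFFs infected with HCMV-luciferase (MOI 1 PFU/cell) for 72 h; compounds tested at 2 doses, normalized to buffer and Salinomycin controls.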
# Numbers without * were called inactive; ? = inconclusive; · = no result given; ! = not active in a repeat; [ ] = dose if it differs, or a comment.
SMILES,LASV entry inh,HCV inhibitor,MARV entry inh,SARS PLpro yeast,FMDV antiviral,HCMV antiviral
Cc1ccc(Nc2nc(-c3ccncc3)nc3ccccc23)cc1,1%,-62%,2.2µM*,1%,-25%,-1
Cc1ccc2cc3cc(C(=O)N4CCN(c5ccccc5)CC4)oc3nc2c1,25%[46.1 µM],·,·,·,-3%,33
COc1ccc(C(=O)NCc2nnc(SCC(=O)Nc3ccc(C)cc3)n2-c2ccccc2)cc1,?,·,4%[46.1 µM],·,16%,-11
CCc1ccccc1NC(=O)c1ccc(Cn2cc([N+](=O)[O-])cn2)cc1,18%,13%,19%,-1%,-11%,-25
CC(C(=O)Nc1ccccc1)N(C)CCOc1ccccc1 (stereo unspecified),5%,?,1%[46.1 µM],-3%,4%,-1
CCCN(CCC)CCCNC(=O)Cn1cnc2sc(C)c(S(=O)(=O)N3CCCCC3)c2c1=O,?,12%,2%[46.1 µM],-2%,19%,-71*!
Cc1cc2cc(CN(Cc3ccco3)S(=O)(=O)c3c(C)ccc4nsnc34)c(=O)[nH]c2cc1C,8.2µM*,?,?,14%,-20%,41
CN(C)C(=O)Oc1ccc(Cl)c2cccnc12,3%,1%,14%[46.1 µM],2%,14%,-38
CC(=O)N(/N=C1\Sc2ccccc2C1=O)c1ccccc1C,?,?,?,-5%,11%,1
CC(C)N1CCc2c(sc(NC(=O)C3CCCCC3)c2C(N)=O)C1,·,?,·,-3%,?,-79*
COC(=O)c1ccc([C@H]2/C(=C(\O)c3ccc(OC)cc3)C(=O)C(=O)N2Cc2ccco2)cc1,·,·,-4%,·,·,·
CCc1ccc(NC(=O)Cn2c(=O)n(CCCCC(=O)NCCc3ccc(Cl)cc3)c(=O)c3ccccc32)cc1,-1%[46.1 µM],·,-3%[46.1 µM],·,-24%,0
CCCCN(C)CCNC(=S)Nc1ccc2nc(N3CCN(CC)CC3)cc(C)c2c1,7.1µM*,?,?,0%,-9%,-4
O=c1oc2cc(O)ccc2cc1-c1nnc(Nc2ccccc2F)s1,?,·,·,·,13%,83
CCC(C)n1c(SCc2ccc(C(C)(C)C)cc2)nc2ccsc2c1=O (stereo unspecified),-2%[46.1 µM],·,·,·,-27%,-9
Clc1ccc(Nc2nc(NCCN3CCOCC3)nc(N3CCOCC3)n2)cc1,?,-15%,2.8µM*,0%,-45%,·
O=C(COc1ccccc1-c1ccccc1)N/N=C/c1ccc2ccccc2c1,1.8µM*,?,?,-2%,-12%,-100*
COc1ccc(OC)c(N2C(=O)CC(Cc3ccc(Cl)cc3)C2=O)c1 (stereo unspecified),-26%,0%,13%,18%,?,-5
CCn1c(SCC(=O)Nc2nc(-c3ccc(C)cc3)cs2)nnc1-c1ccccc1O,?,6.3µM*,?,-12%,16µM*,-70*
Cc1c(NC(=O)/C(=C/c2cccs2)c2cccs2)c(=O)n(-c2ccccc2)n1C,-5%,12%,9%,5%,-8%,-102*
O=S(=O)(NC1c2cccc3cccc(c23)C1Sc1ncccn1)c1ccc(Cl)cc1 (stereo unspecified),?,?,?,-20%,-20%,-72*
COc1cc(CCC(=O)OCC(=O)Nc2sccc2C(N)=O)cc(OC)c1OC,-30%,13µM*,-17%[46.1 µM],-1%,18µM*,-16
O=[N+]([O-])c1cc(-c2cnc3ccccc3n2)ccc1Oc1ccc(Cl)cc1,·,?,·,-6%,25%,44
Cc1[nH]n(C2=NCCS2)c(=O)c1N=Nc1ccccc1,0%,-6%,10%[46.1 µM],1%,33%,-61*
O=C(Nc1ccc(S(=O)(=O)N2CCOCC2)cc1)C1CCN(S(=O)(=O)c2ccc(F)cc2)CC1,-17%,?,-7%,-1%,0%,-66*
SMILES,LASV entry inh,HCV inhibitor,MARV entry inh,SARS PLpro yeast,FMDV antiviral,HCMV antiviral
CCOc1ccc2nc(NC(=O)C3CCCN(S(=O)(=O)c4cccs4)C3)sc2c1 (stereo unspecified),?,14µM*,?,-6%,?,-24
CCCCNC(=O)C1c2cc(OC)c(OC)cc2C(=O)N(C)C1c1ccc(OC)cc1 (stereo unspecified),-16%,-8%,15%[46.1 µM],10%,9%,-100*
CCN(CC)c1ccc(/C=N/NC(=O)c2ccco2)cc1,4.5µM*,?,7.3µM*,-4%,-37%,26
C[C@@H]1CCC2[C@](C)(CO)[C@@H](O)CC[C@]2(C)[C@@]12CC[C@@](CO)(CC(=O)O)O2 (stereo partly specified),·,9%,·,-2%,-13%,?
COc1ccccc1NS(=O)(=O)c1ccc2oc(SCc3ccc(C#N)cc3)nc2c1,?,11µM*,?,8%,?,-84*
CCOc1cc(S(=O)(=O)N(Cc2ccccc2)Cc2ccccc2)c(OCC)cc1-n1cnnn1,-53%[14.3 µM],·,21µM*,6%,-9%,20
Cc1nc(-c2cccnc2)sc1CCNS(=O)(=O)c1ccc(F)cc1,5%[46.1 µM],·,·,·,13%,-13
CCNc1ncc2nc(CCc3ccccc3)c(=O)n(-c3ccccc3)c2n1,·,·,·,·,0%,·
O=C1CCN(S(=O)(=O)c2ccccc2)CCN1CCOCc1ccc(C(F)(F)F)cc1,·,10µM*,·,-1%,?,-34
Cc1cc(C(=O)COC(=O)C2=COCCO2)c(C)n1-c1ccc2c(c1)OCO2,-1%,-17%,1%,-14%,7%,13
COc1ccc(O[C@H]2C=C[C@@H](c3ccccc3)O[C@H]2CO/N=C2/[C@H]3O[C@@H]3[C@@H](O)[C@H]3[C@H]2CCn2c(=O)n(-c4ccccc4)c(=O)n23)cc1,·,·,5%[14.2 µM],·,·,·
Cc1nn(-c2ccccc2)c(C)c1/C=N/n1c(-c2ccccc2Br)n[nH]c1=S,13µM*,-20%,?,0%,-10%,-19
COc1ccc(NC(=O)Nc2nnc(N3CCCC3)s2)cc1,-12%[46.1 µM],·,1%[46.1 µM],·,26%,35
COc1ccc(CN2C(=O)C(n3ccc4ccccc43)c3cc(Cl)ccc32)cc1 (stereo unspecified),·,·,·,·,·,-84*
Cc1cc(O)cc(C)c1C=Cc1cncc(C(=O)OC(C)(C)C)c1,0.79µM*,·,·,·,·,·
c1ccc2[nH]c(NCCCc3cnc[nH]3)nc2c1,·,·,·,·,15%,·
COC(=O)CC=C[C@@H](C)[C@H](NC(=O)OC)c1ccccc1Br,·,·,-29%[14.2 µM],·,·,·
Cc1ccc(CN(CC(=O)NC(C)(C)C)C(=O)CNC(=O)c2cccs2)cc1,-24%[46.1 µM],-4%,?,0%,-7%,-33
O=C(CCCN1CCC(O)(c2ccc(Cl)cc2)CC1)c1ccc(F)cc1,?,?,10µM*,-5%,-16%,17
CCOc1ccc(NC(=O)NC23CC4CC(CC(C4)C2)C3)cc1,11µM*,-3%,?,-16%,23%,0
CCN(CC)CCSc1nnc2c3ccccc3n(Cc3ccccc3)c2n1,·,11µM*,·,4%,-30%,?
